Measurements published in PubChem BioAssay (NCATS).
Inconclusive results are not listed. Unmarked numbers belong to inactive results. Activity calls are given as the source filed them. The call rests on the fitted dose curve; in most records, active means well fitted cell-killing curve with a large enough effect; inconclusive means small, poorly fitted or top-dose-only effect, or effect the other way; inactive means no such curve, though single readings can be large or run the other way.

test: Quantitative High-Throughput drug screen in 47 multiple myeloma cell lines against the NCATS MIPE library collection: OPM1_PLB cell viability assay (AID 1918989); conditions: CellTiter-Glo, 48 h; series mostly up to 45.8 µM; viability (% of control): at the top concentration; further: nearly all actives have a fitted effect of over 40% in size
How it was run: (§1)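 ATP-based CellTiter-Glo luminescence after 48 h drug exposure (37 °C, 5% CO2) of 500 myeloma cells per well. DMSO-only wells set 100% viability, media-only wells 0%; MIPE 4.0 library added by pin tool.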
Potency means the concentration at half of the fitted maximal effect.

For `CCCC[N+]1(C)[C@H]2CC(OC(=O)[C@H](CO)c3ccccc3)C[C@H]1[C@H]1O[C@H]12` (some centres not stated), which “viability (% of control)” value is on record?
The value was 103%.

Which Potency does the source give for `N#C[C@H](O[C@@H]1O[C@H](CO[C@@H]2O[C@H](CO)[C@H](O)[C@H](O)[C@H]2O)[C@H](O)[C@H](O)[C@H]1O)c1ccccc1` here?
Its Potency is 26.4 µM (active).

With `CC1(N2CCC(n3c([C@@H]4CCCNC4)nc4ccccc43)CC2)CCCCCCC1` as the compound, how does the Potency read?
The Potency was 7.43 µM (active).

For `CN(C)NC(=O)CCC(=O)O`, which “viability (% of control)” value is on record?
Its value is 144%.

For `O=c1[nH]c2ccccc2n1C1CCN(Cc2ccc(-c3[nH]c4cc5ncnc5cc4nc3-c3ccccc3)cc2)CC1`, which Potency is on record?
The Potency was 2.64 µM (active).

With `CC(C)N(CCNC(=O)CN1CCCC1=O)C(C)C` as the compound, how does the “viability (% of control)” value read?
Its value is 135%.

With `CN[C@@H]1Cc2cccc3[nH]c(=O)n(c23)C1` as the compound, how does the “viability (% of control)” value read?
Its value is 126%.

For `Clc1ccccc1C(c1ccccc1)(c1ccccc1)n1cccn1`, which “viability (% of control)” value is on record?
The value was 131%.

With `Cc1[nH]nc2ccc(-c3cncc(OC[C@@H](N)Cc4c[nH]c5ccccc45)c3)cc12` as the compound, how does the Potency read?
Its Potency is 1.18 µM (active).

Which “viability (% of control)” value does the source give for `O=C(Oc1ccc([N+](=O)[O-])cc1)N1CCN(Cc2cccc(Oc3ccccc3)c2)CC1` here?
Its value is 127%.

Which Potency does the source give for `C[C@@H]1O[C@@H](O[C@@H]2C=C3CC[C@@H]4[C@@H](CC[C@]5(C)[C@H](c6ccc(=O)oc6)CC[C@@]45O)[C@@]3(C)CC2)[C@H](O)[C@H](O)[C@H]1O` here?
The Potency was 0.0296 µM (active).

With `CC[C@@]1(O)C(=O)OCc2c1cc1n(c2=O)Cc2cc3ccccc3nc2-1` as the compound, how does the Potency read?
The Potency was 0.833 µM (active).

For `CC1=C(O)C(=O)C=C2C1=CC=C1[C@@]2(C)CC[C@@]2(C)[C@@H]3C[C@](C)(C(=O)O)CC[C@]3(C)CC[C@]12C`, which Potency is on record?
The Potency was 0.743 µM (active).

Which Potency does the source give for `CC=C(C)C(=O)O[C@H]1C(C)=C2[C@@H]3OC(=O)[C@@](C)(O)[C@@]3(O)[C@@H](OC(=O)CCC)C[C@](C)(OC(C)=O)[C@@H]2[C@@H]1OC(=O)CCCCCCC` here?
The Potency was 0.264 µM (active).

Which Potency does the source give for `COCC1(CO)C(=O)C2CCN1CC2` (configuration not stated) here?
Its Potency is 2.09 µM (active).

With `CN1CCN(c2ccc([N+](=O)[O-])c3no[n+]([O-])c23)CC1` as the compound, how does the Potency read?
Its Potency is 18.7 µM (active).

Which “viability (% of control)” value does the source give for `C[C@]12CCC(=O)C(O)=C1CC[C@@H]1[C@H]3CCC(=O)[C@@]3(C)CC[C@@H]12` here?
The value was 120%.

With `COc1cc([C@@H]2c3cc4c(cc3[C@@H](O)C3COC(=O)C32)OCO4)cc(OC)c1O` (some centres not stated) as the compound, how does the Potency read?
The Potency was 0.0526 µM (active).

With `COc1ccc2c(c1)[C@]13CCCCC1C(C2)N(C)CC3` (some centres not stated) as the compound, how does the “viability (% of control)” value read?
Its value is 90.3%.

Which “viability (% of control)” value does the source give for `CC(N[C@H]1C[C@H]1c1ccccc1)c1ccc2c(c1)OCCO2` (some centres not stated) here?
The value was 111%.

With `C#CC1(O)CCC2C3CCC4=CC(=O)CCC4(C)C3CCC21C` (configuration not stated) as the compound, how does the “viability (% of control)” value read?
Its value is 108%.

With `C[C@]12COC(=O)C[C@@H]1CC[C@@H]1[C@H]2CC[C@@]2(C)[C@H]1CC[C@]2(C)O` as the compound, how does the “viability (% of control)” value read?
Its value is 133%.

For `CCOP(=O)(OCC)C(C)NC(=O)N(CCCl)N=O` (configuration not stated), which “viability (% of control)” value is on record?
Its value is 139%.

With `CSCC[C@@H](NC(=O)[C@@H](Cc1ccccc1)NC(=O)CNC(=O)CNC(=O)[C@@H](N)Cc1ccc(O)cc1)C(=O)O` as the compound, how does the “viability (% of control)” value read?
Its value is 150%.

Which “viability (% of control)” value does the source give for `CCC(=O)OC1CCC2C3CCC4=CC(=O)CC[C@@]4(C)C3CC[C@]12C` (some centres not stated) here?
Its value is 132%.

With `CCc1c(C(=O)C(N)=O)c2c(OCC(=O)O)cccc2n1Cc1ccccc1` as the compound, how does the “viability (% of control)” value read?
The value was 155%.

With `C=C[C@@H]1CN2CCC1C[C@H]2[C@H](O)c1ccnc2ccccc12` (some centres not stated) as the compound, how does the Potency read?
The Potency was 16.6 µM (active).

With `CCN1CCN(C(=O)Cc2ccc(Nc3ncc(F)c(Nc4ccc(C(=O)Nc5ccccc5Cl)cc4)n3)cc2)CC1` as the compound, how does the Potency read?
Its Potency is 5.26 µM (active).

Which “viability (% of control)” value does the source give for `O=C(O)CNC(=O)c1c(O)c2ccccc2n(Cc2ccccc2)c1=O` here?
Its value is 160%.

With `COc1ccc2c(c1)CN(C)CC2c1ccc(Cl)c(Cl)c1` (configuration not stated) as the compound, how does the Potency read?
The Potency was 18.7 µM (active).

test: Quantitative High-Throughput drug screen in 47 multiple myeloma cell lines against the NCATS MIPE library collection: SKMM1_PLB cell viability assay (AID 1919863); conditions: SKMM1 myeloma viability, CellTiter-Glo ATP, 48 h; viability: active compounds read low; further: nearly all actives have a fitted effect of over 35% in size
How it was run: as §1

Which Potency does the source give for `CCOC(=O)c1cncn1[C@H](C)c1ccccc1` here?
The Potency was 7.43 µM (active).

With `N#C[C@H](O[C@@H]1O[C@H](CO[C@@H]2O[C@H](CO)[C@H](O)[C@H](O)[C@H]2O)[C@H](O)[C@H](O)[C@H]1O)c1ccccc1` as the compound, how does the Potency read?
The Potency was 20.9 µM (active).

For `CN(C)NC(=O)CCC(=O)O`, which viability is on record?
Its viability is 111%.

Which Potency does the source give for `O=c1[nH]c2ccccc2n1C1CCN(Cc2ccc(-c3[nH]c4cc5ncnc5cc4nc3-c3ccccc3)cc2)CC1` here?
The Potency was 20.9 µM (active).

Which viability does the source give for `C[C@@H]1[C@H](O)[C@@H](C)C=CC=CCCC=CC=CC=CC=C[C@H](O[C@H]2O[C@@H](C)[C@H](O)[C@@H](N)[C@@H]2O)CC2O[C@](O)(C[C@@H](O)[C@H](O)CC[C@@H](O)C[C@@H](O)C[C@@H](O)CC(=O)O[C@H]1C)C[C@H](O)[C@H]2C(=O)O` here?
Its viability is 120%.

Which viability does the source give for `CN[C@@H]1Cc2cccc3[nH]c(=O)n(c23)C1` here?
Its viability is 93.2%.

Which viability does the source give for `CC(=Cc1csc(C)n1)[C@@H]1C[C@H]2O[C@@H]2CCC[C@H](C)[C@@H](O)[C@@H](C)C(=O)C(C)(C)[C@@H](O)CC(=O)O1` here?
The viability was 81.4%.

For `C[C@@H]1CC[C@H]2[C@@H](C)C(=O)O[C@@H]3O[C@@]4(C)CC[C@H]1[C@]32OO4`, which viability is on record?
The viability was 103%.

With `Cc1[nH]nc2ccc(-c3cncc(OC[C@@H](N)Cc4c[nH]c5ccccc45)c3)cc12` as the compound, how does the Potency read?
The Potency was 5.9 µM (active).

Which viability does the source give for `O=C(Oc1ccc([N+](=O)[O-])cc1)N1CCN(Cc2cccc(Oc3ccccc3)c2)CC1` here?
The viability was 117%.

Which Potency does the source give for `C[C@@H]1O[C@@H](O[C@@H]2C=C3CC[C@@H]4[C@@H](CC[C@]5(C)[C@H](c6ccc(=O)oc6)CC[C@@]45O)[C@@]3(C)CC2)[C@H](O)[C@H](O)[C@H]1O` here?
The Potency was 0.0235 µM (active).

For `CC[C@@]1(O)C(=O)OCc2c1cc1n(c2=O)Cc2cc3ccccc3nc2-1`, which Potency is on record?
The Potency was 0.235 µM (active).

Which Potency does the source give for `C[C@]12Cc3cn[nH]c3C[C@@H]1CC[C@@H]1[C@H]2CC[C@@]2(C)[C@H]1CC[C@]2(C)O` here?
The Potency was 3.32 µM (active).

With `CC1=C(O)C(=O)C=C2C1=CC=C1[C@@]2(C)CC[C@@]2(C)[C@@H]3C[C@](C)(C(=O)O)CC[C@]3(C)CC[C@]12C` as the compound, how does the Potency read?
The Potency was 1.05 µM (active).

Which Potency does the source give for `CC=C(C)C(=O)O[C@H]1C(C)=C2[C@@H]3OC(=O)[C@@](C)(O)[C@@]3(O)[C@@H](OC(=O)CCC)C[C@](C)(OC(C)=O)[C@@H]2[C@@H]1OC(=O)CCCCCCC` here?
The Potency was 0.105 µM (active).

With `COCC1(CO)C(=O)C2CCN1CC2` (configuration not stated) as the compound, how does the Potency read?
The Potency was 6.62 µM (active).

With `CN1CCN(c2ccc([N+](=O)[O-])c3no[n+]([O-])c23)CC1` as the compound, how does the Potency read?
The Potency was 18.7 µM (active).

With `COc1cc([C@@H]2c3cc4c(cc3[C@@H](O)C3COC(=O)C32)OCO4)cc(OC)c1O` (some centres not stated) as the compound, how does the Potency read?
Its Potency is 0.0166 µM (active).

Which viability does the source give for `COc1ccc2c(c1)[C@]13CCCCC1C(C2)N(C)CC3` (some centres not stated) here?
Its viability is 120%.

With `C#C[C@]1(O)C=C[C@@H]2[C@@H]3CCC4=CC(=O)CC[C@@H]4[C@H]3CC[C@@]21CC` as the compound, how does the viability read?
The viability was 126%.

For `C=C[C@@H]1CN2CCC1C[C@H]2[C@H](O)c1ccnc2ccccc12` (some centres not stated), which Potency is on record?
The Potency was 20.9 µM (active).

With `CCN1CCN(C(=O)Cc2ccc(Nc3ncc(F)c(Nc4ccc(C(=O)Nc5ccccc5Cl)cc4)n3)cc2)CC1` as the compound, how does the Potency read?
Its Potency is 9.35 µM (active).
